{"source": "PubChem BioAssay AID504834", "about": "(National Center for Advancing Translational Sciences (NCATS), 2011)", "note": "The campaign covered roughly 320,000 compounds. About 22,000 (6.9%) were called active. Inconclusive results (about 27%) are left out. For the sample, actives were picked, then their nearest neighbours and some compounds at random. Unmarked numbers belong to inactive results. Calls follow the shape of the dose curve; as a rule, active = well fitted inhibition curve with a large enough effect; inconclusive = small, poorly fitted or top-dose-only effect, or another doubt; inactive = no such curve, though single readings can be large or run the other way. % is scaled to controls: 0 for no effect and ±100 for the full control effect; potency is read from the fitted curve at half-maximal effect."}
{"assay": "Primary qHTS for delayed death inhibitors of the malarial parasite plastid, 96 hour incubation", "conditions": "P. falciparum luciferase reporter growth; series mostly up to 28.7 µM; activity change, negative = inhibition: at the top concentration", "summary_of_the_method": "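Plates of compound plus infected erythrocytes (2% hematocrit, 0.05% parasitemia final) incubate 96 hours, 37 C, 5% CO2. Detection reagent added; reduced luminescence from the parasites' luciferase reporter flags inhibition.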", "units": {"activity change, negative = inhibition": "%"}}
{"smiles": "O=C(O)c1ccc(NS(=O)(=O)c2ccc3c(c2)C(=O)c2cc(S(=O)(=O)Nc4ccc(C(=O)O)cc4)ccc2-3)cc1", "Potency": "0.329 µM (active)"}
{"smiles": "COc1ccc(N2C(=O)CCC(C(=O)N(C)C3CCCCC3)C2c2ccc(OC)c(OC)c2)cc1", "note": "(centres undefined)", "activity change, negative = inhibition": -2.32}
{"smiles": "O=C(NCC1CCN(Cc2ccccc2Cl)CC1)Nc1cccc(Cl)c1", "Potency": "1.65 µM (active)"}
{"smiles": "COCCNC(=O)c1ccc(S(=O)(=O)c2ccc(Cl)cc2)c(NC(C)=O)c1", "activity change, negative = inhibition": 25.4}
{"smiles": "Cc1cc(-c2csc(N)n2)c(C)n1Cc1ccccc1", "activity change, negative = inhibition": -16.6}
{"smiles": "CCOc1ccc(S(=O)(=O)N2CCN(C(=S)NCC3CCCO3)CC2)cc1", "note": "(centres undefined)", "Potency": "2.94 µM (active)"}
{"smiles": "COc1ccc(CN2CCC(n3nccc3NC(=O)CCCc3ccccc3)CC2)cc1C", "activity change, negative = inhibition": -13.8}
{"smiles": "O=C(c1cccc([N+](=O)[O-])c1)N1CCN(Cc2ccccc2)CC1", "activity change, negative = inhibition": -4.42}
{"smiles": "Cc1ccc(-c2csc(SCC(=O)Nc3cc(C)on3)n2)cc1", "activity change, negative = inhibition": -16.1}
{"smiles": "CCOc1ncccc1C(=O)NNC(=O)c1cccc(S(=O)(=O)Nc2ccccc2OC)c1", "activity change, negative = inhibition": 9.01}
{"smiles": "CCc1cccc(C)c1NS(=O)(=O)c1c(C)nc2sccn2c1=O", "activity change, negative = inhibition": 0.376}
{"smiles": "COc1ccc(F)cc1S(=O)(=O)N1CCCCC1", "activity change, negative = inhibition": -25.6}
{"smiles": "O=C(NCCc1c[nH]c2ccccc12)c1cc2ccccc2oc1=O", "activity change, negative = inhibition": 11.7}
{"smiles": "Fc1ccc(OCc2nn3c(Cn4nnc5ccccc54)nnc3s2)cc1", "activity change, negative = inhibition": -28.1}
{"smiles": "O=S(=O)(Cc1nnnn1-c1ccc(Br)cc1)c1ccc(F)cc1", "activity change, negative = inhibition": 13.9}
{"smiles": "CC(=O)N1CCc2c(sc(NC(=O)CCS(=O)(=O)c3ccc(C)cc3)c2C(N)=O)C1", "activity change, negative = inhibition": -29.3}
{"smiles": "CSc1c(SCc2ccccc2)cnn(Cc2ccccc2)c1=O", "Potency": "9.28 µM (active)"}
{"smiles": "COc1ccc(CCn2c(-c3ccco3)nc3nc4ccccc4nc32)cc1OC", "activity change, negative = inhibition": -6.63}
{"smiles": "Cc1ccc(S(=O)(=O)N2CCN(C(=O)c3cccs3)CC2)cc1", "activity change, negative = inhibition": 22.6}
{"smiles": "COc1ccc(NC(=O)CCNC(=O)Cn2cnc3sc4c(c3c2=O)CCCC4)cc1OC", "activity change, negative = inhibition": 14.1}
{"smiles": "CCOc1ccccc1-c1nc(CN2CCC(C(=O)N3CCOCC3)CC2)c(C)o1", "Potency": "11.7 µM (active)"}
{"smiles": "O=C(NCc1cccnc1)c1cc(S(=O)(=O)N2CCOCC2)c(Cl)cc1Cl", "activity change, negative = inhibition": 2.43}
{"smiles": "Nc1c(C(=O)OCC(=O)Nc2ccc(OC(F)F)cc2)[nH]c(=O)[nH]c1=O", "activity change, negative = inhibition": 46.1}
{"smiles": "CCN1CCN(C(=O)N[C@@H](C(=O)N[C@@H]2C(=O)N3C(C(=O)O)=C(CSc4nnnn4C)CS[C@H]23)c2ccc(O)cc2)C(=O)C1=O", "activity change, negative = inhibition": -3.93}
{"smiles": "COc1ccccc1NC1=NC(c2ccc(Cl)cc2)N=C(N)N1", "note": "(centres undefined)", "Potency": "0.928 µM (active)"}
{"smiles": "C(=C\\c1ccccc1)/CSc1nnc(-c2cccnc2)n1Cc1ccco1", "Potency": "10.4 µM (active)"}
{"smiles": "COc1ccc(C2CC(c3ccc(Cl)cc3Cl)Nc3nc(N)nn32)cc1OC", "note": "(centres undefined)", "activity change, negative = inhibition": 1.9}
{"smiles": "O=C(Cc1ccccc1)N1CCN(S(=O)(=O)c2ccc([N+](=O)[O-])cc2)CC1", "activity change, negative = inhibition": 0.489}
{"smiles": "COc1ccc(C(C(=O)NC(C)(C)C)N(Cc2ccc(F)cc2)C(=O)CCC(=O)Nc2cc(C)on2)cc1", "note": "(centres undefined)", "activity change, negative = inhibition": 10.8}
{"smiles": "Cc1ccccc1C(=O)N1CCC(C(=O)Oc2ccc(C#N)cc2)CC1", "activity change, negative = inhibition": 83.9}
{"smiles": "COc1ccccc1/C=C/C(=O)NC(=S)N1CCOCC1", "activity change, negative = inhibition": 1.93}
{"smiles": "CNC(=O)N1c2ccccc2C=Cc2ccccc21", "activity change, negative = inhibition": -13.3}
{"smiles": "COc1ccc(S(=O)(=O)N(C)CC(=O)N2CCCC2)cc1", "activity change, negative = inhibition": -10.3}
{"smiles": "O=C(NC1CCCCC1)c1ccc(-c2ccc(Cl)cc2)o1", "activity change, negative = inhibition": 131}
{"smiles": "CCOC(=O)c1c(C)[nH]c(C(=O)OCC(=O)N2CCCC2=O)c1C", "activity change, negative = inhibition": 7.24}
{"smiles": "CC(=O)Nc1cccc(OCC(=O)/C=C2\\N(C)c3ccccc3C2(C)C)c1", "Potency": "0.828 µM (active)"}
{"smiles": "CN(CC(=O)Nc1ccc(F)cc1)CC(=O)Nc1ccc(Cl)c(S(=O)(=O)N2CCOCC2)c1", "activity change, negative = inhibition": -1.1}
{"smiles": "COc1c(O)ccc2c1-c1c3c(cc4c1C(C2)N(C)CC4)OCO3", "note": "(centres undefined)", "activity change, negative = inhibition": 5.04}
{"smiles": "Oc1ccc(/C=N/Nc2nc(-c3ccccc3F)nc3ccccc23)c(O)c1", "Potency": "11.7 µM (active)"}
{"smiles": "COc1ccc(N2C(=O)c3ccccc3NC2c2ccc(OC)c(CN3CCOCC3)c2)cc1", "note": "(centres undefined)", "activity change, negative = inhibition": 316}
{"smiles": "CCN1C(=O)C(=O)N(CC(=O)Nc2cc(C)ccc2C)C1=O", "activity change, negative = inhibition": -1.34}
{"smiles": "CC1(C)C(C=C(Cl)Cl)C1C(=O)NC(O)C(=O)c1ccccc1", "note": "(centres undefined)", "activity change, negative = inhibition": 21.7}
{"smiles": "CCOc1ccccc1NC(=S)N1CCN(c2cccc(C)c2C)CC1", "Potency": "1.65 µM (active)"}
{"smiles": "CCOc1ccc(NC(=S)N2CCCCCC2)cc1", "activity change, negative = inhibition": -20}
{"smiles": "CCCCN(C(=O)c1ccc(S(=O)(=O)N2CCOCC2)cc1)C1CCS(=O)(=O)C1", "note": "(centres undefined)", "activity change, negative = inhibition": 22}
{"smiles": "COc1ccc(C2CC(c3ccccc3)=NN2C(=O)c2ccc(Cl)c([N+](=O)[O-])c2)cc1", "note": "(centres undefined)", "activity change, negative = inhibition": -9.04}
{"smiles": "COc1cc2nc(Cl)nc(NCCO)c2cc1OC", "activity change, negative = inhibition": 1.36}
{"smiles": "O=C(Cn1nc(Cc2cccnc2)c2ccccc2c1=O)NCC1CCCO1", "note": "(centres undefined)", "Potency": "9.28 µM (active)"}
{"smiles": "COc1cccc(N(CC(=O)NC2CCCC2)C(=O)CCCC(=O)Nc2ccccn2)c1", "activity change, negative = inhibition": -25.1}
{"smiles": "CSc1n[nH]c(=S)n1N", "activity change, negative = inhibition": -1.76}
{"smiles": "CCOc1ccc2c(c1)C(c1ccc(C)cc1)=NNC(c1ccc(C)cc1)=N2", "activity change, negative = inhibition": -7.17}
{"smiles": "O=C(NCc1ccccc1Cl)C1CCN(S(=O)(=O)N2CCOCC2)CC1", "activity change, negative = inhibition": 4.74}
{"smiles": "CN1CCN(c2ccccc2NC(=O)COc2ccc(C3CCCCC3)cc2)CC1", "activity change, negative = inhibition": 32.9}
{"smiles": "N#Cc1cc([N+](=O)[O-])ccc1NCC1CCCO1", "note": "(centres undefined)", "activity change, negative = inhibition": -0.513}
